Screens as filed in PubChem.
Shown are actives, neighbours in structure and some others; about 10% of the full set was active somewhere.
ALOX12 inhib = qHTS Assay for Inhibitors of 12-hLO (12-human lipoxygenase); purified 12-hLO, xylenol orange hydroperoxide absorbance; Potency, µM (titrated, usually from 57.1 µM), most hits filed as inhibitors; hit rate 0.12% among 150,000; active means well fitted inhibition curve with a large enough effect; inconclusive means small, poorly fitted or top-dose-only effect; further: nearly all actives have a fitted effect of over 55% in size
Target sequence (P18054 whole entry, looked up): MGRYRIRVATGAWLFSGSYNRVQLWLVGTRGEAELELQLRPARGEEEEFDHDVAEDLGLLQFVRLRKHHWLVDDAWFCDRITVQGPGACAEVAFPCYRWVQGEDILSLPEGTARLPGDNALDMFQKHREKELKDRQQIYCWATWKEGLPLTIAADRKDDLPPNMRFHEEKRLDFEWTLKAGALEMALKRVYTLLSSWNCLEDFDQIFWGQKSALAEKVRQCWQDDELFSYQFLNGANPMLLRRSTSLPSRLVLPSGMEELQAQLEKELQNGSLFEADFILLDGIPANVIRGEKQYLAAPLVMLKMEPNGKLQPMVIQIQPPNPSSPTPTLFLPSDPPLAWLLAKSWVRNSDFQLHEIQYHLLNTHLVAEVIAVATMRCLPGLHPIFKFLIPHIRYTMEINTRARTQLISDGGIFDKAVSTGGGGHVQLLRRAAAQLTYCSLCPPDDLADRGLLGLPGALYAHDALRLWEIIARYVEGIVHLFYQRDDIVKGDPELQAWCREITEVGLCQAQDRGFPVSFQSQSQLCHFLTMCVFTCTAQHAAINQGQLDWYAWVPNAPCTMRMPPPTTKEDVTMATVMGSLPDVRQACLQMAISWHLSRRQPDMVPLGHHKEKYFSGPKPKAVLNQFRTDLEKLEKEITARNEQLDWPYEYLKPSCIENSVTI
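Hydroperoxide output read as Fe(III)-xylenol orange absorbance, 573-to-405 nm ratio, after 30 min reaction with 40 uM arachidonic acid. Enzyme: 150 nM purified human 12hLO, 15 min compound preincubation; 25 mM Hepes pH 7.0, room temperature.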
ALDH1A1 block = qHTS Assay for Inhibitors of Aldehyde Dehydrogenase 1 (ALDH1A1). Aldehyde dehydrogenase 1A1 (Homo sapiens), P00352. Purified ALDH1A1, NADH fluorescence, propionaldehyde substrate. Potency, µM (top dose mostly 75.3 µM), most hits filed as inhibitors. hit rate 7.3% among 220,000. AID 1030, 2008
HPGD inh = qHTS Assay for Inhibitors of HPGD (15-Hydroxyprostaglandin Dehydrogenase); 15-hydroxyprostaglandin dehydrogenase [NAD(+)] (Homo sapiens), P15428; purified HPGD, NADH fluorescence kinetic, PGE2 substrate; Potency, µM, hits mostly inhibitors; hit rate 4.3% among 150,000
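20 nM HPGD preincubated 15 min at room temperature with compound in 50 mM Tris-HCl pH 8, 0.01% Tween 20. Started with 1 mM NAD+ and 30 uM prostaglandin E2; NADH fluorescence (360/450 nm) read 5 times over 30-s intervals, last minus first.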
PNC inhibitor = High Content Assay for Compounds that inhibit the Assembly of the Perinucleolar Compartment | PC3M PTB-GFP, PNC prevalence imaging, 16 h; active compounds read low | activity change (PNC), negative = inhibition, % at 10 µM | hit rate 3.1% among 140,000;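 active means readout at or below -70, meaning at least 70% loss of cells showing the perinucleolar compartment, a nuclear body marking cancer cells; inconclusive means readout between -30 and a set limit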
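Compounds are pinned in duplicate onto adhered PC3M cells stably expressing GFP-tagged PTB and incubated 16 h at 37 C. Cells are then fixed, nuclei stained with Hoechst, and PNC-positive cells counted.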
Lamin A splicing = qHTS Assay for Modulators of Lamin A Splicing; hit rate 0.01% among 200,000; HeLa LMNA splicing GFP/RFP minigene ratio, 48 h; Potency, µM (highest dose often 46.1 µM), hits mostly inhibitors; AID 1487, 2009; active means well fitted inhibition curve with a large enough effect in the signal ratio, with a control signal flat, not every such curve was filed as active; inconclusive means small, poorly fitted or top-dose-only effect, or effect the other way, or a change in a side signal; the % refers to the signal ratio
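Read-out is the ratio of GFP to DsRed2 object intensity, acquired by 488 nm laser-scanning cytometry on HeLa lamin A-EGFP minigene reporter cells. Compound incubation 48 hrs at 37 °C in Opti-MEM with 2% FBS; DMSO 0.5% final.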
Hits are given with their value; ! = not confirmed by another sample; [ ] = another dose, or the depositor's remark. Unless noted, the call rests on the fitted dose curve; in most records, active means well fitted inhibition curve with a large enough effect (not every such curve was filed as active); inconclusive means small, poorly fitted or top-dose-only effect, or another doubt; inactive means no such curve, though single readings can be large or run the other way.

Screening N#Cc1nc(-c2ccco2)oc1NCCCN1CCOCC1 returned ALOX12 inhib inactive, ALDH1A1 block inconclusive, HPGD inh inconclusive, PNC inhibitor inactive and Lamin A splicing inactive.
For Cc1ccc(C(=O)CC(=O)c2cc(Cl)ccc2O)cc1 the results were ALOX12 inhib inconclusive, ALDH1A1 block inactive, HPGD inh 28µM, PNC inhibitor inactive and Lamin A splicing inconclusive.
CCN(CC)S(=O)(=O)c1cccc(-c2nnc(SC(C)C#N)n2Cc2ccccc2)c1 (stereo unspecified) was read as ALOX12 inhib inactive, ALDH1A1 block 7.9µM, HPGD inh inactive, PNC inhibitor inactive and Lamin A splicing inactive.
Screening Cc1ccc(NC(=O)NCCc2c(C)nn(C)c2C)c(Cl)c1 returned Lamin A splicing inactive.
Screening Nn1cnnc1N/N=C\c1ccc(-c2ccccc2[N+](=O)[O-])o1 returned ALOX12 inhib inactive, ALDH1A1 block 25µM, HPGD inh inactive, PNC inhibitor inconclusive and Lamin A splicing inconclusive.
`CC1=C(C(=O)Nc2ccc(Cl)cc2)C(c2cccs2)n2nnnc2N1` (stereo unspecified) gave ALOX12 inhib inactive, ALDH1A1 block 5µM, HPGD inh inactive, PNC inhibitor inactive and Lamin A splicing inactive.
Screening Cc1ccc(NC(=O)CNc2ccccc2CN(C)C2CCCCC2)cc1 returned ALDH1A1 block 20µM and Lamin A splicing inactive.
`CCn1cc(Br)c(C(=O)NN)n1` gave ALOX12 inhib inactive, ALDH1A1 block 25µM, HPGD inh inactive, PNC inhibitor inactive and Lamin A splicing inactive.
For Brc1cccc(OCCCN2CCCCCC2)c1 the results were ALDH1A1 block 13µM.
`CCOc1ccc(NC(=O)c2c(NCc3ccc(C)o3)sc3c2CCCCC3)cc1` gave Lamin A splicing inactive.
`COc1cccc(CNC(=O)c2cc(C)nc3c2c(C)nn3-c2cccc(F)c2)c1` gave Lamin A splicing inactive.
Cc1noc(/C=C/N(C)C)c1S(=O)(=O)N1CCCC(C(=O)NC(C)c2ccccc2)C1 (stereo unspecified) was read as ALOX12 inhib inactive, ALDH1A1 block 7.51µM, HPGD inh 31.6µM, PNC inhibitor inactive and Lamin A splicing inactive.
`Cc1cnc(CNc2ccnc(-c3ccc(C(=O)N(C)C)cc3)n2)cn1` gave ALOX12 inhib inactive, ALDH1A1 block inactive, HPGD inh 5.6µM and Lamin A splicing inactive.
`CCc1ccc(NC(=O)C2CC(=O)Nc3ncnn32)cc1` (stereo unspecified) gave ALOX12 inhib inactive, ALDH1A1 block 25µM, HPGD inh inactive, PNC inhibitor inactive and Lamin A splicing inactive.
COc1cc(OC)nc(-n2ncc(Br)c(Br)c2=O)n1 was read as ALOX12 inhib inactive, ALDH1A1 block 10µM, HPGD inh inactive, PNC inhibitor inconclusive and Lamin A splicing inconclusive.
Screening CCC(CC)NC(=O)COC(=O)c1ccc(NS(=O)(=O)c2ccc3c(c2)OCCO3)cc1 returned ALOX12 inhib inactive, ALDH1A1 block inconclusive, HPGD inh 25µM, PNC inhibitor inactive and Lamin A splicing inactive.
For CC(C)CCNC(=O)c1csc2c1CCCCC2 the results were ALDH1A1 block inactive.
Screening Cc1ccc2[nH]c(=O)c(CN(Cc3nnnn3C3CCCC3)C3CCCCC3)cc2c1 returned ALOX12 inhib inactive, ALDH1A1 block 25µM, HPGD inh inactive, PNC inhibitor -100 and Lamin A splicing inactive.
CC(=O)Oc1ccc(N2C(=O)CCC2=O)cc1 was read as ALOX12 inhib inactive, ALDH1A1 block inactive, HPGD inh inactive, PNC inhibitor inactive and Lamin A splicing inactive.
`CCc1ccc(NC(=O)C(=O)NCC(c2cccnc2)N2CCN(Cc3ccccc3)CC2)cc1` (stereo unspecified) gave Lamin A splicing inactive.
For COc1cccc([C@@H]2Oc3ccc(OC)cc3C[C@H]2OC(=O)NS(=O)(=O)c2ccc(F)cc2)c1 the results were ALDH1A1 block inactive and HPGD inh inactive.
`Cc1ccc(OCC(=O)c2cc(C)n(C)c2C)c([N+](=O)[O-])n1` gave ALOX12 inhib inactive, ALDH1A1 block inactive, HPGD inh inactive, PNC inhibitor -121 and Lamin A splicing inactive.
Screening NS(=O)(=O)c1ccc(NC(=S)NC2CCCC2)cc1 returned ALOX12 inhib inactive, ALDH1A1 block inconclusive, HPGD inh 14µM, PNC inhibitor inactive and Lamin A splicing inactive.
Screening CCN1C(=O)C(O)(CC(=O)c2ccc3c(c2)OCCO3)c2ccccc21 (stereo unspecified) returned ALOX12 inhib inactive, ALDH1A1 block inconclusive, HPGD inh inactive, PNC inhibitor inactive and Lamin A splicing inactive.
`Cc1cc(NC(=O)CCOc2ccc(F)cc2)no1` gave ALDH1A1 block 0.708µM.
N#Cc1cc2ccccc2nc1SCC(=O)Nc1ccc(S(=O)(=O)N2CCCC2)cc1 was read as ALOX12 inhib inactive, ALDH1A1 block 10µM, HPGD inh inactive, PNC inhibitor inactive and Lamin A splicing inconclusive.
Screening Cc1ccc2c(CN3CCN(C(=O)c4ccco4)CC3)cc(=O)oc2c1C returned ALDH1A1 block 25.1µM and Lamin A splicing inactive.
Screening Cc1cccn2c(=O)cc(CSc3nnc(NC(=O)c4ccc(F)cc4)s3)nc12 returned Lamin A splicing inactive.
For FC(F)(F)c1cc(CO[C@@H]2CCCN[C@H]2c2ccccc2)cc(C(F)(F)F)c1 the results were ALOX12 inhib inactive.
For O=C(Nc1sc2c(c1C(=O)O)CCCCC2)c1ccco1 the results were ALOX12 inhib inactive, ALDH1A1 block 25µM, HPGD inh 18µM, PNC inhibitor inconclusive and Lamin A splicing inconclusive.
`CCNC(=O)C1CN(S(=O)(=O)c2ccccc2)CCN1S(=O)(=O)c1ccccc1` (stereo unspecified) gave ALOX12 inhib inactive, ALDH1A1 block inconclusive, HPGD inh inactive, PNC inhibitor inactive and Lamin A splicing inactive.
`COC(=O)c1cccc(Nc2c(-c3ccc(OC)cc3)nc3nc[nH]n23)c1` gave Lamin A splicing inactive.
Screening CCCCn1cc(S(=O)(=O)c2ccc(CC)cc2)c(=O)c2cc(F)c(N3CCCC(C)C3)cc21 (stereo unspecified) returned Lamin A splicing inactive.
CC(=O)c1c(C)[nH]c(C2=NNC(=NC(C)(C)C)SC2)c1C was read as ALDH1A1 block 11.2µM and Lamin A splicing inconclusive.
For CC(C)CC(=O)Nc1cccc(-c2cn3cccnc3n2)c1 the results were Lamin A splicing inactive.
